# Data published in PMC7862700, “An all-to-all approach to the identification of sequence-specific readers for epigenetic DNA modifications on cytosine”.
# Assays:
# Assay in all cases: DAPPL (digital affinity profiling via proximity ligation, sequencing); 10 mM Tris-HCl pH 7.5, 50 mM NaCl, 1 mM DTT, 4% glycerol, room temperature, 30 min; GST-TFs on glutathione beads, 16-mer random dsDNA library, 0.1% formaldehyde crosslink after washing; high values mean tight binding
# Details in all cases: protein: recombinant; tags: N-terminal GST; dsDNA, one strand shown
# ETV1 = ETV1 (Homo sapiens, UniProt P50549 1-477)
# Sequence of ETV1 (P50549 whole entry, the tested form may be a part): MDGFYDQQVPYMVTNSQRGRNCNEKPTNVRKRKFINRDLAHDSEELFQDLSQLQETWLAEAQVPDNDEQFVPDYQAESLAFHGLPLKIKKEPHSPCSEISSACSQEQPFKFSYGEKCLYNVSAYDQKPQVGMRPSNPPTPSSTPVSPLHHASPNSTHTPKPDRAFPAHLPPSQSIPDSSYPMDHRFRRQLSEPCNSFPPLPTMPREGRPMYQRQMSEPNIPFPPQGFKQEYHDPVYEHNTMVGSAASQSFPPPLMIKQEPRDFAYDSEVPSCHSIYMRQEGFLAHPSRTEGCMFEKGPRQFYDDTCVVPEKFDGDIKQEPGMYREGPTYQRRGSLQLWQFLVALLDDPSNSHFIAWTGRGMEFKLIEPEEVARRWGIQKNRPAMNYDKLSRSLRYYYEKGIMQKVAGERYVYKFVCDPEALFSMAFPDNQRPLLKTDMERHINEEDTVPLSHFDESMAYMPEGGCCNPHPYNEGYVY
# Procedure, shortened: (§1)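 Human transcription factors were made in yeast as GST fusions, captured on glutathione beads and barcoded with DNA. With a tag-only sample included, the pool was incubated with 200 nmole of a random double-stranded 16-mer DNA library in Tris/NaCl/DTT/glycerol buffer at room temperature for 30 min, then crosslinked with 0.1% formaldehyde after washing, ligated by proximity, amplified and sequenced. For binding signal, each hexamer's read frequency for a factor is divided by its frequency for the tag-only sample.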
# ERF = molecular target: T1, ERF (Homo sapiens, UniProt P50548 1-548)
# T1 sequence: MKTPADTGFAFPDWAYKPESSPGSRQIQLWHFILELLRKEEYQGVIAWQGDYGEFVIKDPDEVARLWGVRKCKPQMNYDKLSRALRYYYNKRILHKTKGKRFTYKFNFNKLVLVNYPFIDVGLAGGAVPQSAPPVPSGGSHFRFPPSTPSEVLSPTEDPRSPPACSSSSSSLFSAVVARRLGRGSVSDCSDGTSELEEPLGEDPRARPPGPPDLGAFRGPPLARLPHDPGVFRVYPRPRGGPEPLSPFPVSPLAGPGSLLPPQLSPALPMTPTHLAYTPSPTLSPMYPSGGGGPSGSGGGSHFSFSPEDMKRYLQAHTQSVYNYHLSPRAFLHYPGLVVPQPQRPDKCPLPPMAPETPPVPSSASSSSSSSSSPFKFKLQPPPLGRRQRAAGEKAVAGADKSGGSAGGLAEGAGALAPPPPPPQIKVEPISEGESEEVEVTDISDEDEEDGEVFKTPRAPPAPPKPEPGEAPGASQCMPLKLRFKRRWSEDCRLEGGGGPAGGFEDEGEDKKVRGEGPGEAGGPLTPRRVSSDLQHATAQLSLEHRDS
# Procedure, shortened: as §1
# ETV3L = molecular target: T2, ETV3L (Homo sapiens, UniProt Q6ZN32 1-361)
# T2 sequence: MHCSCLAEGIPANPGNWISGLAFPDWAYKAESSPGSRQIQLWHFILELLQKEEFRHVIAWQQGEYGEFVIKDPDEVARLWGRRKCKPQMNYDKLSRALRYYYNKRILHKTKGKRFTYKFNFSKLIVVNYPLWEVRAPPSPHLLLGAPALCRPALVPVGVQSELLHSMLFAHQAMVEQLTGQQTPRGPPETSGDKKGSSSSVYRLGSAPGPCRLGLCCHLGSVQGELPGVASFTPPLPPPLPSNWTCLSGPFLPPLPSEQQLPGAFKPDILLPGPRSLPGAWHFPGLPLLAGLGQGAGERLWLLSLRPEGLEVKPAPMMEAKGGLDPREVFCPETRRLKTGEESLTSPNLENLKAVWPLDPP
# Procedure, shortened: as §1
# ETS2 = molecular target: T3, ETS2 (Homo sapiens, UniProt P15036 1-469)
# T3 sequence: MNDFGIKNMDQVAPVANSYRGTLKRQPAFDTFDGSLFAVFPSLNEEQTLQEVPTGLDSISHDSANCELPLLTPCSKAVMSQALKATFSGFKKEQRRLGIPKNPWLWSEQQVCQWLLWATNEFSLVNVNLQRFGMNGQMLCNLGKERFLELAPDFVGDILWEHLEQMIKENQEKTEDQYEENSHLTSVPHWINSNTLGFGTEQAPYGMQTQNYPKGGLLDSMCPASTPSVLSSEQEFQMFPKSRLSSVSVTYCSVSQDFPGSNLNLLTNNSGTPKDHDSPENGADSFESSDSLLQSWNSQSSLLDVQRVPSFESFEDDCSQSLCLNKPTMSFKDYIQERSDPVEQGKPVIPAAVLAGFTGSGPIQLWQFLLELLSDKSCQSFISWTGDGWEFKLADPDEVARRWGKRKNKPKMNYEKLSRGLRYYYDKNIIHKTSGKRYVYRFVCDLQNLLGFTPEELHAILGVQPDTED
# Procedure, shortened: as §1
# SPDEF = molecular target: T4, SPDEF (Homo sapiens, UniProt O95238 1-335)
# T4 sequence: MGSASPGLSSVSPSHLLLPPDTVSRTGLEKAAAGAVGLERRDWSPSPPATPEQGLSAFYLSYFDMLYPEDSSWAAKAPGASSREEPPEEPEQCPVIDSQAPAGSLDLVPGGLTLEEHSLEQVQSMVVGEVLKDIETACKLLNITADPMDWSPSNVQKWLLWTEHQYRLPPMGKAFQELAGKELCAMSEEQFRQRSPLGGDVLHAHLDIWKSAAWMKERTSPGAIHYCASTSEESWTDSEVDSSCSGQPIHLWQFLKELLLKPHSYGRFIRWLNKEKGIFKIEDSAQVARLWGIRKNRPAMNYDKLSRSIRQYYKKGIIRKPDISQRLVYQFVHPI
# Procedure, shortened: as §1
# ETV7 = molecular target: T5, ETV7 (Homo sapiens, UniProt Q9Y603 1-341)
# T5 sequence: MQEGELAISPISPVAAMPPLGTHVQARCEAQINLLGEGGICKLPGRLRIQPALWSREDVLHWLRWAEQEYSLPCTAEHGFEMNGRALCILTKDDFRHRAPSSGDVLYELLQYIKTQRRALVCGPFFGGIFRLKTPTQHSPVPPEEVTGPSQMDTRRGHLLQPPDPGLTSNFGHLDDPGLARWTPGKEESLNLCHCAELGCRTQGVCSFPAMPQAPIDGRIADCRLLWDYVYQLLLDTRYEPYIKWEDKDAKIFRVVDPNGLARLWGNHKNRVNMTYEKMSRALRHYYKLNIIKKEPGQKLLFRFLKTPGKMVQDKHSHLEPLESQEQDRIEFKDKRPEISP
# Procedure, shortened: as §1
# ELF5 = molecular target: T6, ELF5 (Homo sapiens, UniProt Q9UKW6-2 1-255)
# T6 sequence: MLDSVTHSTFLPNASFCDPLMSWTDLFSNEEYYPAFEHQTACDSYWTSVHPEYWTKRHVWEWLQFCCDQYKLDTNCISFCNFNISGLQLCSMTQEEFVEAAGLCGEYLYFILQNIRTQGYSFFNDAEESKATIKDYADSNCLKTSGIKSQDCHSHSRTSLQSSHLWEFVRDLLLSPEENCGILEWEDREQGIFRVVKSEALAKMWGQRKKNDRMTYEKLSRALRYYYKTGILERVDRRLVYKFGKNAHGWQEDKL
# Procedure, shortened: as §1
# ETV3 = molecular target: T7, ETV3 (Homo sapiens, UniProt P41162-2 1-143)
# T7 sequence: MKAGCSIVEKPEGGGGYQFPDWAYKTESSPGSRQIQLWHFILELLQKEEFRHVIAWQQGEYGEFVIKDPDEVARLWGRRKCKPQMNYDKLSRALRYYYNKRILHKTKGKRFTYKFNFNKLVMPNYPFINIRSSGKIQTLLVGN
# Procedure, shortened: as §1
# ETV6 = ETV6 (Homo sapiens, UniProt P41212 1-452)
# Sequence of ETV6 (P41212 whole entry): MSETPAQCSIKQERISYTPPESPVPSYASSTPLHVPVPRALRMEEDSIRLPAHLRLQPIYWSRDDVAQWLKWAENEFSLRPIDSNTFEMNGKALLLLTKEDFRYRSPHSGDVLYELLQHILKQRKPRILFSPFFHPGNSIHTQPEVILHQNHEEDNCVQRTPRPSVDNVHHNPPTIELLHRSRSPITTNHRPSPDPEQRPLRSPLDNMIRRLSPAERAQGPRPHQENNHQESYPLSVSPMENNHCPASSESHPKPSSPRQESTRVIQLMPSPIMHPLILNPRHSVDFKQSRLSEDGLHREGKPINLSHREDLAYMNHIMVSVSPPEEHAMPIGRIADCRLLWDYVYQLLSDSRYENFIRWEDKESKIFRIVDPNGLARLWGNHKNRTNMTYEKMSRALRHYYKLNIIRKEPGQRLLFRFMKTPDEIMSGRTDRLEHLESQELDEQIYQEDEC
# Procedure, shortened: as §1
sequence,measurement,setting,value
CCACTT,binding signal,ETV1,"1.95 fold enrichment (6-mer frequency, TF over GST control)"
same,binding signal,ERF,"1.9 fold enrichment (6-mer frequency, TF over GST control)"
same,binding signal,ETV3L,"1.79 fold enrichment (6-mer frequency, TF over GST control)"
same,binding signal,ETS2,"1.84 fold enrichment (6-mer frequency, TF over GST control)"
same,binding signal,SPDEF,"1.69 fold enrichment (6-mer frequency, TF over GST control)"
same,binding signal,ETV7,"1.78 fold enrichment (6-mer frequency, TF over GST control)"
same,binding signal,ELF5,"1.89 fold enrichment (6-mer frequency, TF over GST control)"
same,binding signal,ETV3,"1.97 fold enrichment (6-mer frequency, TF over GST control)"
same,binding signal,ETV6,"1.85 fold enrichment (6-mer frequency, TF over GST control)"
